# Results: paper PMC5540273 (PLoS ONE, 2017)
# Assays:
# Settings in all cases: concentration: 1 μM, replicates: in singlicate; n = 1
# PIP5K1A = tested on: PIP5K1A
# PIP5K1C = tested on: PIP5K1C
# PIP5K2B = tested on: PIP5K2B
# PIP5K2C = tested on: T1, PIP5K2C
# T1 construct: gene PIP4K2C
# PKAC-alpha = tested on: T2, PKAC-alpha
# T2 construct: gene PRKACA
# PKAC-beta = tested on: T3, PKAC-beta
# T3 construct: gene PRKACB
# PKMYT1 = tested on: PKMYT1
# PKN1 = tested on: PKN1
# PKN2 = tested on: PKN2
# PLK1 = tested on: PLK1
# PLK2 = tested on: PLK2
# PLK3 = tested on: PLK3
# PLK4 = tested on: PLK4
# PRKCD = tested on: PRKCD
# PRKCE = tested on: PRKCE
# PRKCH = tested on: PRKCH
# PRKCI = tested on: PRKCI
# PRKCQ = tested on: PRKCQ
# PRKD1 = tested on: PRKD1
# PRKD2 = tested on: PRKD2
# 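Further: KINOMEscan kinase panel screen.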
SMILES,%Inh (PIP5K1A) [%],%Inh (PIP5K1C) [%],%Inh (PIP5K2B) [%],%Inh (PIP5K2C) [%],%Inh (PKAC-alpha) [%],%Inh (PKAC-beta) [%],%Inh (PKMYT1) [%],%Inh (PKN1) [%],%Inh (PKN2) [%],%Inh (PLK1) [%],%Inh (PLK2) [%],%Inh (PLK3) [%],%Inh (PLK4) [%],%Inh (PRKCD) [%],%Inh (PRKCE) [%],%Inh (PRKCH) [%],%Inh (PRKCI) [%],%Inh (PRKCQ) [%],%Inh (PRKD1) [%],%Inh (PRKD2) [%]
O=C1NC(=O)C(c2ccccc2Cl)=C1Nc1cccc(Cl)c1 [SB-342409],11,15,13,5,0,0,27,100,0,0,0,0,0,0,42,0,9,100,0,0
CN(C)CCOc1ccc(-c2cc(-c3ccc(Cl)c(O)c3)c(-c3ccncc3)[nH]2)cc1.Cl.Cl [SB-684387],45,54,7,20,33,10,0,39,0,3,4,11,31,0,26,2,14,3,14,2
COc1cc(Nc2nccc(N3CCC(NS(=O)(=O)c4ccc(NC(C)=O)cc4)CC3)n2)cc(OC)c1OC [GSK1379825],11,56,0,77,0,0,40,16,0,4,0,29,27,0,14,35,19,26,0,0
N#Cc1cnc2cc(-c3cnc(CNCCN4CCOCC4)s3)ccc2c1Nc1ccc(Oc2ccccc2)cc1 [GW664114],25,34,31,41,0,0,0,13,0,0,0,0,2,0,0,96.3,5,0,0,18
Cc1cccc(Nc2nc(NCCN)ncc2C(N)=O)c1 [GSK1292139],50,83,15,20,0,0,7,18,29,6,0,0,10,26,44,22,2,7,85,87
Cc1ccccc1CC(=O)N1CCc2cc(-c3cn(C)c4ncnc(N)c34)ccc21 [GSK2603346],0,15,0,5,0,0,0,15,20,0,2,0,0,0,0,51,22,35,18,0
Cl.Cl.NCC(NC(=O)c1cc(-c2cccnc2)c(-c2ccnc3[nH]ccc23)s1)c1ccccc1 (stereo not shown) [GSK1323434],29,80,10,65,95.7,91.2,10,0,0,2,35,0,0,95.4,82,88,47,75,1,12
CSc1ccc(NC2=C(c3ccc(Cl)cc3)C(=O)NC2=O)cc1 [SB-317658],0,0,43,0,16,16,10,7,9,4,6,0,30,4,0,2,8,0,17,0
Cl.N#CCc1ccc(Nc2nccc(Nc3ccc(Oc4ccccc4)cc3)n2)cc1 [GW639905],26,34,20,78,0,0,0,39,0,0,0,0,1,0,6,0,4,0,0,0
COc1cccc(CC(=O)N2CCc3cc(-c4cn(C)c5ncnc(N)c45)ccc32)c1 [GSK2608899],0,10,34,0,4,12,10,19,0,9,0,0,4,17,1,10,31,0,18,1
COc1cccc(-c2nc(-c3ccccc3)[nH]c2-c2ccncc2)c1 [SB-610250],0,38,39,8,0,0,0,0,0,0,0,0,0,0,7,0,25,0,14,0
